{"source": "PubChem BioAssay AID624296", "about": "(National Center for Advancing Translational Sciences (NCATS), 2012)", "note": "Out of some 350,000 compounds screened, about 9,900 (2.8%) were called active. Inconclusive results (about 15%) are left out. This is one part of a sample in which actives are shown more often than they occur. Calls follow the shape of the dose curve; as a rule, active = well fitted activation curve with a large enough effect; inconclusive = small, poorly fitted or top-dose-only effect; inactive = no such curve, though single readings can be large or run the other way. Potency is read from the fitted curve at half-maximal effect."}
{"assay": "A quantitative high throughput screen for small molecules that induce DNA re-replication in MCF 10a normal breast cells; also: nearly all actives have a fitted effect of over 50% in size; as to activity, positive = re-replication: % of control where 0% means no effect.", "settings": "MCF 10A DNA re-replication, Hoechst nuclear intensity, 48 h; series mostly up to 46.1 µM; activity, positive = re-replication: at the top concentration"}
{"smiles": "COc1ccc2oc(C(=O)NCc3ccco3)c(C)c2c1", "activity, positive = re-replication": "14.5% (inactive)"}
{"smiles": "CC1CCCCC1NC(=O)COC(=O)Cc1ccc(Cl)cc1", "note": "(centres undefined)", "activity, positive = re-replication": "-4.72% (inactive)"}
{"smiles": "COc1ccc(S(=O)(=O)N2CCOCC2)cc1NC(=O)Cc1coc2cc(C)ccc12", "activity, positive = re-replication": "2.37% (inactive)"}
{"smiles": "O=C(NCc1ccccc1)C1=C[C@@H](c2ccccc2)C[C@@H](OCCCCO)O1", "Potency": "16.4 µM (active)"}
{"smiles": "COc1ccc(-c2nc(CS(=O)CC(=O)NCc3ccccn3)c(C)o2)cc1", "note": "(centres undefined)", "activity, positive = re-replication": "-0.718% (inactive)"}
{"smiles": "Cc1ccc(C)c(OCC(=O)NNC(=O)C2CCC2)c1", "activity, positive = re-replication": "-1.95% (inactive)"}
{"smiles": "C[C@H]1COC(=O)[C@H](CC(=O)OC(C)(C)C)C/C=C\\C[C@@H](CC(=O)N[C@H](CO)Cc2ccccc2)C(=O)N1", "activity, positive = re-replication": "-2.57% (inactive)"}
{"smiles": "O=S(=O)(c1ccccc1)c1nc(-c2ccccc2F)oc1NCc1cccnc1", "activity, positive = re-replication": "-2.89% (inactive)"}
{"smiles": "Cc1noc(C)c1S(=O)(=O)N(C)C[C@H]1Oc2ccc(NC(=O)C3CC3)cc2C(=O)N([C@H](C)CO)C[C@@H]1C", "activity, positive = re-replication": "-4.09% (inactive)"}
{"smiles": "NC(=O)C(=O)N/N=C/c1ccc([N+](=O)[O-])o1", "Potency": "26.6 µM (active)"}
{"smiles": "Cn1nnnc1SCC(=O)Nc1sccc1C(N)=O", "activity, positive = re-replication": "0.751% (inactive)"}
{"smiles": "CC1=CC(C)(C)Nc2ccc(OC(=O)CN3C(=O)C4CCCCC4C3=O)cc21", "note": "(centres undefined)", "Potency": "7.31 µM (active)"}
{"smiles": "COc1ccc(Cl)cc1NC(=O)CN1CCN(C(=O)N2CCOCC2)CC1", "activity, positive = re-replication": "-0.173% (inactive)"}
{"smiles": "COc1cccc(/C(C)=N/Nc2ncc(Cl)cc2Cl)c1", "activity, positive = re-replication": "10.2% (inactive)"}
{"smiles": "OC(c1nc2ccccc2[nH]1)C(O)C(O)C(O)c1nc2ccccc2[nH]1", "note": "(centres undefined)", "activity, positive = re-replication": "-6.71% (inactive)"}
{"smiles": "Cc1ccc(OCCOCCOc2ccc(Br)cc2/C=N\\NC(=O)c2ccncc2)cc1", "Potency": "20.6 µM (active)"}
{"smiles": "C/C(=N\\NC(=O)c1cccnc1)c1ccc(-c2ccccc2)cc1", "activity, positive = re-replication": "-18.5% (inactive)"}
{"smiles": "c1cncc(-c2nnc3n2C2(CCCCC2)Cc2ccccc2-3)c1", "activity, positive = re-replication": "1.24% (inactive)"}
{"smiles": "COc1ccc(/C=C/C(=O)N2CCCC2)cc1OC", "activity, positive = re-replication": "-0.699% (inactive)"}
{"smiles": "O=C(CSc1nc2[nH]ncc2c(=O)[nH]1)Nc1ccc(F)cc1", "activity, positive = re-replication": "1.6% (inactive)"}
{"smiles": "O=C(N[C@@H]1C/C=C\\C[C@@H](CC(=O)N(CCO)Cc2ccccc2)C(=O)N[C@H](Cc2ccccc2)COC1=O)OCC1c2ccccc2-c2ccccc21", "activity, positive = re-replication": "-2.36% (inactive)"}
{"smiles": "Cc1cccc(NC(=O)c2ccc3c(=O)n(CC4CCCO4)c(=S)[nH]c3c2)c1", "note": "(centres undefined)", "activity, positive = re-replication": "2.75% (inactive)"}
{"smiles": "Fc1ccccc1COc1cccc2cccnc12", "activity, positive = re-replication": "16.7% (inactive)"}
{"smiles": "O=S(=O)(c1ccc(SCc2ccccc2)nc1)N1CCCCCC1", "activity, positive = re-replication": "2.52% (inactive)"}
{"smiles": "COCCN(C(=O)C(C)N1C(=O)c2ccccc2C1=O)c1c(N)n(CC(C)C)c(=O)[nH]c1=O", "note": "(centres undefined)", "activity, positive = re-replication": "-2.72% (inactive)"}
{"smiles": "Cc1ccc(-c2nn(-c3ccccc3)cc2/C=C/C(=O)Nc2cccc(S(N)(=O)=O)c2)cc1", "Potency": "13 µM (active)"}
{"smiles": "CCOC(=O)C1=C(C)NC(=O)NC1c1ccccc1", "note": "(centres undefined)", "activity, positive = re-replication": "-2.24% (inactive)"}
{"smiles": "Cc1ccc(S(=O)(=O)N(C)C2(C)CCS(=O)(=O)C2)cc1", "note": "(centres undefined)", "activity, positive = re-replication": "1.42% (inactive)"}
{"smiles": "Cc1ccc(NC(=O)c2cc3ccccc3o2)cc1", "activity, positive = re-replication": "0.598% (inactive)"}
{"smiles": "CCOc1ccccc1NC(=O)CCc1ccc(C)o1", "activity, positive = re-replication": "-0.239% (inactive)"}
{"smiles": "COc1cc2c(-c3ccc4c(c3)OCO4)c(-c3ccsc3)oc(=O)c2cc1OC", "activity, positive = re-replication": "24.8% (inactive)"}
{"smiles": "NS(=O)(=O)c1ccc(CCNC(=O)c2ccc(Cl)c(S(=O)(=O)N3CCCCCC3)c2)cc1", "activity, positive = re-replication": "20.2% (inactive)"}
{"smiles": "Cc1cc(NC(=O)C(C)SCC(=O)Nc2cccc(S(=O)(=O)N3CCCCCC3)c2)no1", "note": "(centres undefined)", "activity, positive = re-replication": "-13.4% (inactive)"}
{"smiles": "COc1ccccc1C1=CC(=O)CCC1", "activity, positive = re-replication": "4.21% (inactive)"}
{"smiles": "COc1cc(C(=O)N2CCN(S(=O)(=O)c3ccc(C(C)C)cc3)CC2)ccc1OCC(=O)N1CCOCC1", "activity, positive = re-replication": "-2.7% (inactive)"}
{"smiles": "COc1ccc(CNC(=O)[C@H](Cc2c[nH]c3ccccc23)NC(C)=O)cc1OC", "activity, positive = re-replication": "-1.5% (inactive)"}
{"smiles": "COC(=O)Cc1cc(=O)oc2c(C)c(O)ccc12", "activity, positive = re-replication": "-7.36% (inactive)"}
{"smiles": "COc1ccccc1N(CCOc1ccccc1)S(=O)(=O)c1ccccc1", "activity, positive = re-replication": "16.1% (inactive)"}
{"smiles": "COc1cnn(-c2ccc([N+](=O)[O-])cc2)c(=O)c1Cl", "Potency": "18.4 µM (active)"}
{"smiles": "CC1CN(Cc2ccccc2)C(=S)NC1=O", "note": "(centres undefined)", "activity, positive = re-replication": "5.48% (inactive)"}
{"smiles": "O=[N+]([O-])c1ccc(N=NNc2ccc([N+](=O)[O-])cc2)cc1", "activity, positive = re-replication": "4.43% (inactive)"}
{"smiles": "COc1ccc(-c2c(C#Cc3ccsc3)c3cc(-c4ccc(CN5CCOCC5)cc4)ccc3n2C)cc1", "activity, positive = re-replication": "0% (inactive)"}
{"smiles": "COc1ccc(CNc2c(CO)cnc3c2cnn3C)cc1", "Potency": "14.6 µM (active)"}
{"smiles": "CCOc1cc(N2CCOCC2)c(OCC)cc1NC(=O)COc1cccc2cccnc12", "Potency": "15.8 µM (active)"}
{"smiles": "COc1ccc(OC)c(S(=O)(=O)Nc2c(C)nn(C)c2C)c1", "activity, positive = re-replication": "2.29% (inactive)"}
{"smiles": "COC(=O)COc1cccc2c(=O)n(CC(=O)NCc3ccccc3)ccc12", "Potency": "2.59 µM (active)"}
{"smiles": "Cc1ccc(S(=O)(=O)N2CCN(c3ncnc4ccccc34)CC2)cc1", "activity, positive = re-replication": "5.96% (inactive)"}
{"smiles": "CC1CC(=O)Nc2ccccc2N1C(=O)COc1ccc2cc(Br)ccc2c1", "note": "(centres undefined)", "activity, positive = re-replication": "29.2% (inactive)"}
{"smiles": "Cc1ccc(NC(=O)CCCNC(=O)c2ccc(Cl)cc2)cc1S(=O)(=O)N1CCCCC1", "activity, positive = re-replication": "29.3% (inactive)"}
{"smiles": "N#CCC(=O)Nc1ccc(C(=O)OCC(=O)Nc2sc3c(c2C#N)CCCC3)cc1", "activity, positive = re-replication": "2.07% (inactive)"}
{"smiles": "CC(=O)Nc1ccc(NC(=O)C(C)OC(=O)c2ccccc2C(=O)c2ccc(Cl)c([N+](=O)[O-])c2)cc1", "note": "(centres undefined)", "Potency": "16.4 µM (active)"}
{"smiles": "OC(c1nc2ccc(F)cc2[nH]1)C(O)c1nc2ccc(F)cc2[nH]1", "note": "(centres undefined)", "activity, positive = re-replication": "-16.9% (inactive)"}
{"smiles": "COc1ccccc1-c1sc2ccccc2c1C#CC1(O)CCCCC1", "Potency": "18.4 µM (active)"}
{"smiles": "Cc1csc(NC(=O)c2ccc(C)s2)n1", "activity, positive = re-replication": "21.9% (inactive)"}
{"smiles": "CCN(c1ccccc1)S(=O)(=O)c1cc(C(=O)NCc2ccccn2)ccc1C", "activity, positive = re-replication": "3.72% (inactive)"}
{"smiles": "O=C(Cc1ccc([N+](=O)[O-])cc1)NCCc1ccc2c(c1)OCO2", "activity, positive = re-replication": "1.24% (inactive)"}
{"smiles": "C[C@@H]1CN([C@@H](C)CO)C(=O)c2cccc(NS(=O)(=O)c3ccc(F)cc3)c2O[C@H]1CN(C)C(=O)NC1CCCCC1", "activity, positive = re-replication": "2.38% (inactive)"}
{"smiles": "CCCCCOc1ccc(/C=C/C(=O)NCCc2nc3ccccc3[nH]2)cc1OC", "Potency": "20.6 µM (active)"}
{"smiles": "Cc1ccc(CCNC(=O)c2ccc3nc4ccccc4c(=O)n3c2)cc1", "activity, positive = re-replication": "9.46% (inactive)"}
{"smiles": "Cc1cc(Cl)ccc1OCCCC(=O)NCc1ccncc1", "activity, positive = re-replication": "2.15% (inactive)"}
{"smiles": "COc1ccc(S(=O)(=O)Nc2cccc3c2O[C@H](CN(C)S(=O)(=O)c2ccc(OC)cc2)[C@@H](C)CN([C@H](C)CO)C3=O)cc1", "activity, positive = re-replication": "-0.847% (inactive)"}
{"smiles": "O=C(Nc1nc(-c2ccncc2)cs1)C1COc2ccccc2O1", "note": "(centres undefined)", "activity, positive = re-replication": "3.86% (inactive)"}
{"smiles": "Cc1ccc(S(=O)(=O)N2[C@@H](c3cccc4ccccc34)C(C(=O)O)=C[C@H]2C(C)(C)C)cc1", "activity, positive = re-replication": "0.739% (inactive)"}
{"smiles": "Cn1nc(-c2ccccc2)c(CSc2cccc(Cl)c2)c1Cl", "Potency": "5.17 µM (active)"}
